The values that follow come from PubChem BioAssay (NCI).

This is part of a sample that, as a whole, favours compounds with a hit. Of some 83,000 tested, about 20% had one in any assay.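 Negative percent growth values reflect cell death: -40 means 40% of the cells present at the start died, and -100 means all died.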 Unmarked numbers belong to inactive results. Activity calls are given as the source filed them.

The subject of this assay is NCI-H226 lung. Nature of the assay: NCI-60 one-dose screen, 48 h (100 = growth as untreated, 0 = no growth, -100 = all killed). The settings on record: 10 µM unless noted. Here is the method: Growth inhibition of the NCI-H226 human Non-Small Cell Lung tumor cell line is measured as a screen for anti-cancer activity. Cells are grown in 96 well plates and exposed to the test compound for 48 hours. Compounds are tested at a single concentration, which is 10^-5 M for most compounds. The reported endpoint is percent growth (GI% or GIPRCNT), where numbers from 0 - 100% represent growth inhibition, and numbers from -100% - 0 represent cell death. For example, a value of 40 represents 60% growth inhibition. A value of 0 means no net growth occurred over the course of the experiment. A value of -40 indicates 40% of cells at the beginning of the experiment died by the end of the experiment. A value of -100 means all cells are dead at the end of the experiment.
NCI-60 Human Tumor Cell Lines Screen was performed using the standard one-dose NCI protocol, which is described in more detail at https://dtp.cancer.gov/discovery_development/nci-60/default.htm.
Compounds with GIPRCNT values below 10 were considered active. Activity score was based on GIPRCNT using the following formula: […]
Score is 0 for GIPRCNT values of 100 or above, 50 for GIPRCNT values of 0, and 100 for GIPRCNT values of -100.
Turning to `O=C1Nc2cc(Cl)ccc2/C1=C\c1ccc(OCc2ccc(Br)cc2F)cc1`, the growth is -50.9% (active). To `COc1ccc(NC2=CC(=O)C(C)=C(C)C2=O)cc1` belongs 97.2%; to `Cn1ccnc1C(=O)/C=C/c1ccc(NC(=O)Nc2ccccc2)cc1`, 35.9%; to `Cc1ccc2c(n1)C(=O)C(Cl)=C(Nc1cccc(C(C)C)c1)C2=O`, 35.4%. For `CS(=O)(=O)c1ccc(-c2nc3ccccn3c2/C=N/Nc2nc(-c3ccc(Cl)cc3)cs2)cc1`, the growth was 108%. To `COc1ccc(-c2nc3ccc(-c4nnc(SCC(=O)Nc5ccc(C(=O)/C=C/c6ccc(Cl)cc6)cc5)o4)cc3[nH]2)cc1OC` belongs 98.5%; to `CSCCC(C(=O)O)N1C(=O)/C(=C/c2ccc(O)c(O)c2)SC1=S` (stereo not given), 107%. To `CS(=O)(=O)c1ccc(-n2cc(/C=C/C(=O)c3ccc(NC(=O)CO[N+](=O)[O-])cc3)c(-c3ccc(Cl)cc3)n2)cc1` belongs 72.2%. For the molecule `COc1cccc(N2CCN(c3ncnc4c3[nH]c3ccc(F)cc34)C[C@@H]2C)c1`, the growth was -60.5% (active). Take `COc1ccccc1/C=C/C=N/NC1=NC2C(S1)N(C)C(=O)N2C` (stereo not given): the growth was 55.7%. To `CN(C)CCCNc1c2ccccc2nc2c1oc1ccc(Cl)cc12` belongs 28.5%. For the molecule `O=C(CSc1nccc(=O)[nH]1)Nc1ccc(-c2nc3ccccc3[nH]2)cc1`, the growth was 105%. For `NS(=O)(=O)c1cccc(Nc2nc(SCC(=O)c3ccc([N+](=O)[O-])cc3)nc3ccccc23)c1`, the growth is -20.9% (active). Next, `C#Cc1nc(C2=C(C)/C(=N/OCc3ccccc3)CC2)cs1`: 48.4%.

As to `COc1ccc([C@@H]2c3[nH]c4ccccc4c3CC3C(=O)N(C4CCN(Cc5c(F)cccc5F)CC4)CC(=O)N32)c(OC)c1` (stereo not given in full), the growth was 57% [5.26 µM]. To `CCOC(=O)c1sc(NCC(=O)Nc2cccc([N+](=O)[O-])c2)c(C(=O)OCC)c1C` belongs -33.7% (active). To `O=C(c1ccc(Cl)cc1)C1[C@H](c2ccc(Cl)cc2)[C@@H](c2ccccc2)NC12C(=O)Nc1ccc(Br)cc12` (stereo not given in full) belongs 38.1%.

Take `Cc1cc(=O)oc2cc(OCCCOc3ccc(/C=C/C(=O)Nc4ccc(Cl)cc4)cc3)ccc12`: the growth was 79.5%.

For the molecule `COc1ccc(/C=C2\SC(=Nc3cc(C)[nH]n3)NC2=O)cc1`, the growth is 86.8%. To `Fc1ccc(-c2cc3nc(C(Cl)Cl)nc(-c4ccc(Cl)cc4)n3n2)cc1` belongs 78.9%; to `Cc1ccc(/C=C/c2nn3c(-c4ccco4)nnc3s2)cc1C`, 106%; to `CS(=O)(=O)Nc1ccc(-c2nn(-c3ccc(S(C)(=O)=O)cc3)cc2/C=C/C(=O)c2ccc(NC(=O)CO[N+](=O)[O-])cc2)cc1`, 89.3%. To `COc1ccc(/C=N/Nc2ccnc3cc(Cl)ccc23)cc1Cl` belongs 69%; to `Fc1ccc(-c2cc3nc(C(Cl)Cl)nc(-c4ccccc4)n3n2)cc1`, 85.7%. To `NC(=O)c1c(NC(=O)c2ccc(C3CCCCC3)cc2)sc2c1CCC(=O)C2` belongs 19.6%. In the case of `O=c1[nH]c2ccccc2cc1CSc1ccccc1Nc1nccc(-c2ccc(C(F)(F)F)cc2)n1`, the growth is 56.8%.

`CCOC(=O)c1c(NC(=O)c2cccc(C(F)(F)F)c2)sc2cc(O)ccc12`: the growth was 98.1%. To `O=C(CCN1C(=O)/C(=C/c2ccccc2)SC1=S)N1CCOCC1` belongs 104%. Regarding `CC(=O)Oc1ccccc1C(=O)Nc1ccc(C(=O)/C=C/c2cccs2)cc1`, the growth was 116%.

`CCCCN1C(=O)/C(=c2\sc3n(c2=O)C2C(NN=3)N(CC)C(=O)N2CC)c2cc(Cl)ccc21` (stereo not given): the growth was 89.8%. Next, `COc1cc2cc(Oc3ccc(NC(=O)c4cccc(C(F)(F)F)c4)cc3)c(C)nc2cc1OCCN1CCCCC1`: 103%; `Cc1ccccc1NC(=O)/C=C/c1ccc(OCCOc2ccc3c(C)cc(=O)oc3c2)cc1`: 92.9%. To `N[C@@H](Cc1cn(-c2ccnc3ccccc23)nn1)C(=O)O` belongs 109%; to `CCOC(=O)c1csc(NC(=O)CSc2nc3sc4c(c3c(=O)n2-c2ccc(Cl)cc2)CCCC4)n1`, 101%; to `Clc1ccc2c(NCCCn3ccnc3)c3oc4ccc(Cl)cc4c3nc2c1`, 57.8%.

Consider `CCN(CC)c1ccc(C=O)c(OCc2cn(CC(=O)Nc3ccc(Cl)cc3)nn2)c1`, for which the growth is 77.5%. `Cn1ccnc1C(=O)/C=C/c1ccc(NC(=O)Nc2ccc(Cl)cc2)cc1`: the growth is 81.9%. To `N/C(=N\c1nc2c(Cl)cc(Cl)cc2s1)C(Cl)(Cl)Cl` belongs 73.5%; to `Nc1cc(-c2c[nH]c3ccc(F)cc23)nc2cc(-c3c[nH]c4ccc(F)cc34)nn12`, 97.4%. To `COc1cc2nc(-c3ccc(Cl)cc3)cc(OCCCNCC3CCCO3)c2cc1OC` (stereo not given) belongs 75.8%.
